Source: PubChem BioAssay
Values joined by “and” are separate entries in the source; they are usually repeats but may differ in a detail not shown here. Equal entries are not always repeated. Inconclusive results are not listed. For some assays here: Measured potencies and affinities stand elsewhere. Active and inactive are the calls of the source. Unless noted, no stated cut-off is given here; in the data, active means inhibition above about 80%; inactive means the rest.

How the values were obtained:
[1] = rescue of PC12 cells from polyQ htt toxicity – LDH release (AID 1610); conditions: PC12 mutant huntingtin toxicity, final LDH at 4 uM, stronger effect = lower value
[2] = human hepatoma cell viability loss – ATP luminescence, cytotoxicity control for P. falciparum antimalarial project, primary screen (AID 2303;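 active means inhibition above 50%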;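 further: 0% = DMSO wells and 100% = digitonin-killed cells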); conditions: HepG2 viability, 24-48 h, at 10 µM, stronger effect = higher value
[3] = molecular target: L-lactate dehydrogenase (Plasmodium falciparum (isolate CDC / Honduras)) (UniProt Q27743); assay: PfLDH activity inhibition – cell lysate, 3D7 strain, counter-screen for P. falciparum growth inhibition project (AID 2304; call rule not given here;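 further: 0% = vehicle and 100% = reference inhibitor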); conditions: P. falciparum 3D7 crude extract, LDH APAD/NBT absorbance; at 2 µM; stronger effect = higher value
Chain of L-lactate dehydrogenase (Plasmodium falciparum (isolate CDC / Honduras)) (Q27743 whole entry, looked up): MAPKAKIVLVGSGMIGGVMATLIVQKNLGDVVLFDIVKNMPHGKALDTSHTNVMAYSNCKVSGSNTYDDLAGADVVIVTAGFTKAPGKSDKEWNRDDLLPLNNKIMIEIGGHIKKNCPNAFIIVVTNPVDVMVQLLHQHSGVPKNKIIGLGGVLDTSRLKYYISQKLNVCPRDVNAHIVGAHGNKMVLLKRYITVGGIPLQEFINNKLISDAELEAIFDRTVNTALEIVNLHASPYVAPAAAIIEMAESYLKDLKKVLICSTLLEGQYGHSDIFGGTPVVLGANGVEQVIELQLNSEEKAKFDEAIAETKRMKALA

[4] = inhibition of 3D7 malaria parasite growth – strain 3D7 (AID 2306; call rule not given here;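 further: 0% = DMSO wells and 100% = chloroquine plus artemisinin control wells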); conditions: P. falciparum 3D7 erythrocytic growth, LDH absorbance, 72 h; at 2 µM; stronger effect = higher value
[5] = molecular target: Calcium-dependent protein kinase 1 (Plasmodium falciparum (isolate 3D7)) (UniProt P62344); assay: PfCDPK1 kinase inhibitors, biochemical, TCAMS library (AID 1159585; cut-off not given, nearly all actives have IC50 up to about 0.98 µM;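 further: inhibitors leave more ATP so luminescence rises with inhibition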); conditions: recombinant PfCDPK1, Kinase-Glo ATP depletion luminescence
Chain of Calcium-dependent protein kinase 1 (Plasmodium falciparum (isolate 3D7)) (P62344 whole entry, looked up): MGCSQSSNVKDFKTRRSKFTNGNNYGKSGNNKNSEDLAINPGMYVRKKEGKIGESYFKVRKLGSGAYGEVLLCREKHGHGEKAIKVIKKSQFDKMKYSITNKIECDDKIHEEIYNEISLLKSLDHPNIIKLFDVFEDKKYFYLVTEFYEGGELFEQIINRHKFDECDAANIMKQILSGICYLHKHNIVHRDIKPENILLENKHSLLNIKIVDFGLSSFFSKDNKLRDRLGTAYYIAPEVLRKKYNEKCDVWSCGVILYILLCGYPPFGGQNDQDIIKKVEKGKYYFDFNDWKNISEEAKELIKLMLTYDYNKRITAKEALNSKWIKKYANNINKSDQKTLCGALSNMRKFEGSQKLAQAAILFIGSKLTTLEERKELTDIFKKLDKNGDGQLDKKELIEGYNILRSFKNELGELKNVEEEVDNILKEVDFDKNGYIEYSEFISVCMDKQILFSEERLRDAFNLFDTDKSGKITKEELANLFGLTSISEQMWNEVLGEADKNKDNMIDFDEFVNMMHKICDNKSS

[6] = molecular target: Plasmodium falciparum protein kinase 6 (PK6, PF3D7_1337100) (UniProt Q8IDW1); assay: PfPK6 kinase inhibitors, biochemical, TCAMS library (AID 1159586; call rule not given here); conditions: recombinant PfPK6, Kinase-Glo ATP depletion luminescence
Chain of Plasmodium falciparum protein kinase 6 (PK6, PF3D7_1337100) (Q8IDW1 1-305): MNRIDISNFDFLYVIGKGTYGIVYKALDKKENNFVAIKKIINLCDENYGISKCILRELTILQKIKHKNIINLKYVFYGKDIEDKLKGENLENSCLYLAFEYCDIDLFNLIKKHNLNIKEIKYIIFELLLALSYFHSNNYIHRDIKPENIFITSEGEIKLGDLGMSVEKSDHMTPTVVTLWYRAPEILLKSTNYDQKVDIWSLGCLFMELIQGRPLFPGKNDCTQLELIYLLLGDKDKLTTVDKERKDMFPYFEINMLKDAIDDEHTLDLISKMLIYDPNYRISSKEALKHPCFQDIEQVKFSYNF

[7] = molecular target: Protein kinase 7 (PK7), Plasmodium falciparum 3D7 (PF3D7_0213400) (UniProt Q7YTF7); assay: inhibition of Plasmodium PK7 catalytic activity – biochemical, TCAMS antimalarial set, Kinase-Glo luminescence (AID 1159587; call rule not given here); conditions: recombinant PfPK7, Kinase-Glo ATP depletion luminescence
Chain of Protein kinase 7 (PK7), Plasmodium falciparum 3D7 (PF3D7_0213400) (Q7YTF7 1-343): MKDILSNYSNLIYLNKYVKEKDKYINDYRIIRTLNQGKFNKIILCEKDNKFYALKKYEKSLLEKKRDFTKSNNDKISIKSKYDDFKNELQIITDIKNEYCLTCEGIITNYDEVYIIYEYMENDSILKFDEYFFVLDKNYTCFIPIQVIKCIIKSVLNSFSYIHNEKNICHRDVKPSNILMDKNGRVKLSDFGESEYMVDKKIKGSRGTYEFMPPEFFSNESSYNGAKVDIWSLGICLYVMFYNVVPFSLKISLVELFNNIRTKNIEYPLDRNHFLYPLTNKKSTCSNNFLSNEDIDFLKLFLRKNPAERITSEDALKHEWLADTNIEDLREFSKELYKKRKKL

[8] = growth inhibition, single agent and combos, cell-based, chromothripsis tumors, cisplatin or BGB combos (AID 1671450); conditions: HDN33 neuroblastoma cells, stronger effect = higher value;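 further: cells exposed to compound for four days; 0% = vehicle DMSO and 100% = cell killing by high DMSO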
[9] = growth inhibition, single agents and combos, LFS_MB_1R, cell-based, cisplatin or BGB combos, synergistic combos for chromothripsis tumors (AID 1671452); conditions: LFS_MB_1R medulloblastoma cells, stronger effect = higher value;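 further: cells exposed for 96 hours before readout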
[10] = growth inhibition, single agents and combos, HTB85, cell-based, BGB or cisplatin IC20 combos, synergistic combos for chromothripsis tumors (AID 1671453); conditions: HTB85 osteosarcoma cells, drug combinations, stronger effect = higher value;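 further: cells exposed for 96 hours before readout; 0% = vehicle DMSO and 100% = high DMSO killing control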
[11] = growth inhibition, single agents and combos, CRL2098, cell-based, BGB or cisplatin IC20 combos, synergistic combos for chromothripsis tumors (AID 1671454); conditions: CRL2098 osteosarcoma cells, drug combinations, stronger effect = higher value;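 further: cells exposed for 96 h before readout; 0% = vehicle DMSO and 100% = killing by high DMSO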
[12] = growth inhibition, single agents and combos, HD-MB03, cell-based, BGB or cisplatin IC20 combos, synergistic combos for chromothripsis tumors (AID 1671455; in the data active means inhibition above about 83%;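 further: 0% = vehicle DMSO and 100% = high DMSO as cytotoxic control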); conditions: HD-MB03 medulloblastoma cells, stronger effect = higher value
[13] = growth inhibition, single agents and combos, UWB1.289, cell-based, BGB or cisplatin combos, synergistic combos for chromothripsis tumors (AID 1671456); conditions: UWB1.289 ovarian carcinoma cells, stronger effect = higher value;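 further: cells exposed to compound for four days; 0% = vehicle DMSO and 100% = killing by high DMSO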
[14] = growth inhibition, single agents and combos, LFS_MB_2R, cell-based, cisplatin combos, synergistic combos for chromothripsis tumors (AID 1671457); conditions: LFS_MB_2R medulloblastoma cells, stronger effect = higher value;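 further: cells exposed to compound for four days before readout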
[15] = growth inhibition, MDA-MB-436, cell-based, BGB or cisplatin combos, synergistic combos for chromothripsis tumors (AID 1671458; call rule not given here;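 further: cells exposed for 96 hours; 0% = vehicle DMSO and 100% = killing by high DMSO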); conditions: MDA-MB-436 breast carcinoma growth inhibition, drug combinations, stronger effect = higher value
[16] = UWB1.289_BRCA1 ovarian cancer growth, cell-based, BGB or cisplatin combinations (AID 1671459); conditions: UWB1.289 BRCA1 ovarian carcinoma, drug combinations, stronger effect = higher value
[17] = drug combination toxicity in non-malignant astrocytes – cell-based, BGB or cisplatin IC20 combos, cytotoxicity control for chromothriptic childhood tumor combination screen (AID 1671460); conditions: Human astrocytes, viability inhibition, drug combinations, at 0.5 µM, stronger effect = higher value;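 further: cells exposed to compounds for 96 hours before viability readout; 0% = vehicle and 100% = killing control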
[18] = BT084 cell growth, single and combined drugs, ICGC_MB145, cisplatin and BGB IC40 combos (AID 1671461); conditions: BT084 medulloblastoma cells, drug combinations, stronger effect = higher value;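 further: cells exposed to drugs for 96 hours; 0% = vehicle DMSO and 100% = high DMSO full killing control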
[19] = RCMB18 cell growth, single agent and combined, cisplatin and BGB IC40 combos (AID 1671462); conditions: RCMB18 medulloblastoma cells, stronger effect = higher value;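 further: cells exposed to compound for four days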
[20] = CRL1545 cell growth, single agent and combined, cisplatin and BGB IC20 combos (AID 1671464); conditions: CRL1545 osteosarcoma cells, stronger effect = higher value;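 further: cells exposed to compound for 96 hours before readout; 0% = vehicle DMSO and 100% = high DMSO killing control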
[21] = measured here: with BGB IC20 combination, at 0.5 µM
[22] = measured here: with cisplatin IC20 combination, at 0.5 µM
[23] = measured here: combination with cisplatin, at 0.5 µM
[24] = measured here: combination with cisplatin, at 5 µM

CC(C)(C)c1ccc(C(O)CCCN2CCC(C(O)(c3ccccc3)c3ccccc3)CC2)cc1 (stereo not drawn)
normalised LDH release [1]: 1

COc1ccc(C[C@H](N)C(=O)N[C@H]2[C@@H](O)[C@H](n3cnc4c(N(C)C)ncnc43)O[C@@H]2CO)cc1
inhibition [2]: 98% (active) | inhibition [3]: 5% (inactive) | growth inhibition [4]: 100% (active) | outcome [5]: inactive | outcome [6]: inactive | outcome [7]: inactive

O=c1ccc2ccc(O)c(O)c2o1
inhibition [2]: 4% (inactive) | inhibition [3]: 0% (inactive) | growth inhibition [4]: 85% (active) | outcome [5]: inactive | outcome [6]: inactive | outcome [7]: inactive

CN(C)c1nc(N(C)C)nc(N(C)C)n1
inhibition ([8]; BGB combo, at 5 µM): -7.22% and 3.98% | inhibition ([8]; at 0.5 µM): 2.99% (inactive) and -25.1% (inactive) | inhibition ([8]; cisplatin combo, at 5 µM): -6.3% and -2.36% | inhibition [8, 21]: 12.7% and -32.8% | inhibition [8, 22]: 1.13% and -2.01% | inhibition ([8]; single agent, at 5 µM): -11% and -2.53% | inhibition ([9]; at 0.5 µM): -12.2% (inactive) and -12.7% (inactive) | inhibition ([9]; measured here: combination with BGB IC40, at 0.05 µM): -30.7% and -16.9% | inhibition [9, 23]: -26.8% and 10.6% | inhibition [9, 24]: 4.67% and 9.66% | inhibition ([10]; at 0.5 µM): -13.6% (inactive) and -3.84% (inactive) | inhibition ([10]; measured here: with BGB IC20, at 0.5 µM): -29.4% and -7.2% | inhibition ([10]; measured here: with BGB IC20, at 5 µM): -7.32% and 14% | inhibition ([10]; measured here: with cisplatin IC20, at 0.5 µM): -12.3% and -1.06% | inhibition ([10]; measured here: with cisplatin IC20, at 5 µM): 6.76% and 3.22% | inhibition ([10]; single agent, at 5 µM): -2.06% and 11.5% | inhibition ([11]; at 0.5 µM): -49.5% (inactive) and -47.8% (inactive) | inhibition ([11]; measured here: combination with BGB at IC20, at 0.5 µM): -51.4% and 13.2% | inhibition ([11]; measured here: combination with cisplatin at IC20, at 0.5 µM): -47.8% and -102% | inhibition ([12]; at 0.5 µM): 1.44% (inactive) and -2.84% (inactive) | inhibition ([12]; measured here: combo with BGB at IC20, at 0.5 µM): -7.11% and -19.4% | inhibition ([12]; measured here: combo with cisplatin at IC20, at 0.5 µM): 0.726% and 22% | inhibition ([13]; at 0.5 µM): -1.03% (inactive) and 0.53% (inactive) | inhibition ([13]; measured here: inhibition with BGB combination, at 0.05 µM): -18.8% and -9.83% | inhibition ([13]; measured here: inhibition with cisplatin combination, at 0.05 µM): -9.85% and -22.8% | inhibition ([14]; at 0.5 µM): -22.5% (inactive) and -23.2% (inactive) | inhibition [14, 23]: -24.3% and -25.9% | inhibition [14, 24]: -28.5% and -13.6% | inhibition ([15]; at 0.5 µM): -22.6% (inactive) and -14.7% (inactive) | inhibition ([15]; measured here: BGB combination, at 0.5 µM): -20.2% and -14.3% | inhibition ([15]; measured here: BGB combination, at 5 µM): -29.4% and -4.55% | inhibition ([15]; measured here: cisplatin combination, at 0.5 µM): -45.1% and -27.9% | inhibition ([15]; measured here: cisplatin combination, at 5 µM): -26.8% and -16.1% | inhibition ([16]; BGB combination, concentration series, at 5 µM): 3.42% and 17.2% | inhibition ([16]; at 0.5 µM): -3.79% (inactive) and -4% (inactive) | inhibition ([16]; cisplatin combination, concentration series, at 5 µM): 4.29% and 15.7% | inhibition [17]: 2.24% (inactive) and 16.1% (inactive) | inhibition ([17]; measured here: combo with BGB IC20): 5.31% and 10% | inhibition ([17]; measured here: combo with cisplatin IC20): -12.9% and 15.6% | inhibition ([18]; at 0.5 µM): -16.2% (inactive) and -0.543% (inactive) | inhibition ([18]; cisplatin combination, at 0.5 µM): -6.73% and -17% | inhibition ([18]; cisplatin combination, at 5 µM): -56% and -11.7% | inhibition ([18]; measured here: BGB IC40 combination 0.05 uM, at 0.05 µM): -15.3% and -38.9% | inhibition ([18]; single agent, at 5 µM): -26.9% and -18.4% | inhibition ([19]; at 0.5 µM): -17.5% (inactive) and -22.8% (inactive) | inhibition ([19]; cisplatin combo, at 5 µM): 8.02% and 8.44% | inhibition ([19]; measured here: BGB IC40 combination, at 0.05 µM): -20.9% and -5.23% | inhibition [19, 23]: -20.5% and -16.6% | inhibition ([19]; single agent, at 5 µM): -16.6% and -17.8% | inhibition ([20]; at 0.5 µM): -6.92% (inactive) and -37.6% (inactive) | inhibition [20, 21]: -15.7% and -14.1% | inhibition [20, 22]: -2.53% and -51.8% | inhibition ([20]; single agent, at 0.05 µM): -4.42% and -41.6% | inhibition ([20]; single agent, at 5 µM): 18.4% and -24.6%

O=c1cc(-c2ccc(O)cc2)oc2cc(O)cc(O)c12
normalised LDH release [1]: 0.887
